The campaign covered roughly 5,500 compounds. About 2,000 (36%) were called active. Not shown: some 18% with an inconclusive outcome. No stated cut-off is given here; in the data, active means normalized growth mostly below about 0.91 (no sharp cut-off); inconclusive means no clear call, values can overlap the other calls; inactive means mostly above about 0.92. Some of the results follow.
Experiment: chemical genetic growth profiling, strain panel (AID 1159580);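 further: tested at 20 µM; growth read once vehicle control cultures reached saturation at 30 °C; 1 = growth at the plate median or of vehicle wells; lower values mean less growth of the strain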
Details: S. cerevisiae deletion strains, growth OD

Measured: normalized growth

O=C1C(NCc2ccccc2)=C(NCc2ccccc2)C(=O)c2ccccc21
inactive: locus YAR019C, strain CDC15, hits give low values 0.929 | locus YBL105C, strain PKC1, hits give low values 0.915 | locus YBR135W, strain CKS1, hits give low values 0.918 | locus YBR136W, strain MEC1, hits give low values 0.913 | locus YBR160W, strain CDC28, hits give low values 0.92 | locus YDL017W, strain CDC7, hits give low values 0.922 | locus YDL028C, strain MPS1, hits give low values 0.904 | locus YDL101C, strain DUN1, hits give low values 0.916 | locus YDL108W, strain KIN28, hits give low values 0.897 | locus YDL132W, strain cdc53, hits give low values 0.907 | locus YDL214C, strain PRR2, hits give low values 0.869 | locus YDR052C, strain DBF4, hits give low values 0.931 | locus YDR054C, strain cdc34, hits give low values 0.921 | locus YDR477W, strain SNF1, hits give low values 0.839 | locus YER123W, strain YCK3, hits give low values 0.845 | locus YER133W, strain GLC7, hits give low values 0.839 | locus YFL009W, strain cdc4, hits give low values 0.902 | locus YFL029C, strain CAK1, hits give low values 0.913 | locus YFR003C, strain YPI1, hits give low values 0.912 | locus YFR019W, strain FAB1, hits give low values 0.942 | locus YGR040W, strain KSS1, hits give low values 0.825 | locus YGR052W, strain FMP48, hits give low values 0.893 | locus YGR092W, strain DBF2, hits give low values 0.744 | locus YHR030C, strain SLT2, hits give low values 0.885 | locus YHR079C, strain IRE1, hits give low values 0.979 | locus YHR082C, strain KSP1, hits give low values 0.883 | locus YHR205W, strain SCH9, hits give low values 0.931 | locus YIL147C, strain SLN1, hits give low values 0.895 | locus YJL095W, strain BCK1, hits give low values 0.886 | locus YJL128C, strain PBS2, hits give low values 0.885 | locus YJL157C, strain FAR1, hits give low values 0.833 | locus YJR066W, strain TOR1 (second series), hits give low values 0.775 | locus YJR066W, strain TOR1, hits give low values 0.879 | locus YKL048C, strain ELM1, hits give low values 0.829 | locus YKL067W, strain YNK1, hits give low values 0.862 | locus YKL101W, strain HSL1, hits give low values 0.875 | locus YKL193C, strain SDS22, hits give low values 0.906 | locus YKL203C, strain TOR2, hits give low values 0.84 | locus YLR113W, strain HOG1, hits give low values 0.895 | locus YLR133W, strain CKI1, hits give low values 0.856 | locus YLR403W, strain SFP1, hits give low values 0.802 | locus YML070W, strain DAK1, hits give low values 0.871 | locus YMR001C, strain CDC5, hits give low values 0.896 | locus YMR205C, strain PFK2 (second series), hits give low values 0.878 | locus YMR277W, strain FCP1, hits give low values 0.903 | locus YNL006W, strain LST8, hits give low values 0.923 | locus YNL020C, strain ARK1, hits give low values 0.845 | locus YNL161W, strain CBK1, hits give low values 0.922 | locus YNL183C, strain NPR1, hits give low values 0.904 | locus YNL222W, strain SSU72, hits give low values 0.925 | locus YNL307C, strain MCK1 (second series), hits give low values 0.842 | locus YOL078W, strain AVO1, hits give low values 0.911 | locus YOL136C, strain PFK27, hits give low values 0.884 | locus YOR061W, strain CKA2, hits give low values 0.817 | locus YOR119C, strain RIO1, hits give low values 0.784 | locus YOR231W, strain MKK1, hits give low values 0.954 | locus YOR329C, strain SCD5, hits give low values 0.935 | locus YPL031C, strain PHO85, hits give low values 0.837 | locus YPL153C, strain RAD53, hits give low values 0.826 | locus YPL204W, strain HRR25, hits give low values 0.827 | locus YPL209C, strain IPL1, hits give low values 0.934 | locus YPL256C, strain CLN2, hits give low values 0.986 | locus YPR025C, strain CCL1, hits give low values 0.93 | locus YPR106W, strain ISR1, hits give low values 0.899 | locus YPR111W, strain DBF20, hits give low values 0.91 | strain NNK1, hits give low values 0.902 | strain TSCII, hits give low values 0.907
active: locus YDR226W, strain ADK1, hits give low values 0.893 | locus YFR028C, strain CDC14, hits give low values 0.881 | locus YJR016C, strain ILV3, hits give low values 0.898 | locus YNL207W, strain RIO2, hits give low values 0.874

NNCc1ccccc1
inactive: locus YAL021C, strain ccr4, hits give low values 0.993 | locus YAL026C, strain drs2, hits give low values 0.986 | locus YAL030W, strain snc1, hits give low values 0.979 | locus YBL061C, strain skt5, hits give low values 0.983 | locus YBR009C, strain hhf1, hits give low values 1 | locus YBR023C, strain chs3, hits give low values 0.982 | locus YBR171W, strain sec66, hits give low values 0.97 | locus YBR231C, strain swc5, hits give low values 1.01 | locus YBR279W, strain paf1, hits give low values 0.982 | locus YCL011C, strain gbp2, hits give low values 0.99 | locus YCL016C, strain dcc1, hits give low values 0.982 | locus YCL069W, strain vba3, hits give low values 0.993 | locus YCR088W, strain abp1, hits give low values 0.974 | locus YDL005C, strain med2, hits give low values 0.992 | locus YDL040C, strain nat1, hits give low values 0.971 | locus YDR001C, strain nth1, hits give low values 0.989 | locus YDR069C, strain doa4, hits give low values 0.976 | locus YDR137W, strain rgp1, hits give low values 0.96 | locus YDR159W, strain sac3, hits give low values 0.983 | locus YDR195W, strain ref2 1.02 | locus YDR297W, strain sur2, hits give low values 0.989 | locus YDR334W, strain swr1, hits give low values 0.99 | locus YDR335W, strain msn5, hits give low values 1 | locus YDR392W, strain spt3, hits give low values 1 | locus YEL003W, strain gim4, hits give low values 0.996 | locus YEL037C, strain rad23, hits give low values 0.991 | locus YEL061C, strain CIN8 (second series), hits give low values 0.978 | locus YER015W, strain faa2, hits give low values 0.999 | locus YER016W, strain bim1, hits give low values 0.998 | locus YER111C, strain swi4, hits give low values 0.988 | locus YER155C, strain BEM2 (second series), hits give low values 0.989 | locus YFR010W, strain ubp6, hits give low values 0.989 | locus YGL167C, strain pmr1, hits give low values 0.989 | locus YGL173C, strain kem1, hits give low values 0.961 | locus YGL227W, strain vid30, hits give low values 0.994 | locus YGL240W, strain doc1, hits give low values 0.98 | locus YGL253W, strain hxk2, hits give low values 0.993 | locus YHR013C, strain ard1, hits give low values 1.03 | locus YHR027C, strain rpn1, hits give low values 0.997 | locus YHR142W, strain chs7, hits give low values 0.985 | locus YJL092W, strain hpr5, hits give low values 0.993 | locus YJL095W, strain BCK1 (second series), hits give low values 0.986 | locus YJL115W, strain asf1, hits give low values 0.987 | locus YJL129C, strain trk1, hits give low values 0.978 | locus YJL154C, strain vps35, hits give low values 0.986 | locus YJL164C, strain tpk1, hits give low values 0.98 | locus YJL166W, strain qcr8, hits give low values 0.997 | locus YJL187C, strain SWE1, hits give low values 0.987 | locus YKL160W, strain elf1, hits give low values 0.988 | locus YKR026C, strain gcn3, hits give low values 0.974 | locus YKR091W, strain srl3, hits give low values 0.985 | locus YLL001W, strain dnm1, hits give low values 0.983 | locus YLL026W, hits give low values 1 | locus YLL041C, strain sdh2, hits give low values 0.992 | locus YLR027C, strain aat2, hits give low values 0.991 | locus YLR221C, strain rsa3, hits give low values 0.978 | locus YLR258W, strain gsy2, hits give low values 0.987 | locus YLR262C, strain YPT6 (second series), hits give low values 0.906 | locus YLR320W, strain mms22, hits give low values 0.993 | locus YLR342W, strain FKS1, hits give low values 0.981 | locus YLR357W, strain rsc2, hits give low values 0.967 | locus YLR370C, strain arc18, hits give low values 0.983 | locus YLR384C, strain iki3, hits give low values 0.992 | locus YML120C, strain ndi1, hits give low values 0.979 | locus YMR058W, strain fet3, hits give low values 0.996 | locus YMR125W, strain sto1, hits give low values 0.986 | locus YMR129W, hits give low values 0.99 | locus YMR205C, strain PFK2, hits give low values 0.976 | locus YMR231W, strain pep5, hits give low values 0.994 | locus YNL071W, strain lat1, hits give low values 1.01 | locus YNL209W, strain ssb2, hits give low values 0.989 | locus YNL248C, strain rpa49, hits give low values 0.993 | locus YNL322C, strain KRE1 (second series), hits give low values 0.992 | locus YNR049C, strain mso1, hits give low values 0.99 | locus YOR001W, strain rrp6, hits give low values 0.994 | locus YOR070C, strain gyp1, hits give low values 0.989 | locus YOR080W, strain dia2, hits give low values 0.983 | locus YOR083W, strain WHI5, hits give low values 0.987 | locus YOR106W, strain vam3, hits give low values 0.963 | locus YOR265W, strain rbl2, hits give low values 1 | locus YOR270C, strain vph1, hits give low values 0.979 | locus YOR290C, strain snf2, hits give low values 0.987 | locus YPL051W, strain arl3, hits give low values 0.969 | locus YPL078C, strain atp4, hits give low values 0.997 | locus YPL106C, strain sse1, hits give low values 0.963 | locus YPL240C, strain hsp82, hits give low values 1

— PubChem BioAssay AID1159580 (chemical genetic matrix, 2015)
